Compound activity: PubChem BioAssay, several laboratories
ANO1 activ = mouse TMEM16A channel activation, primary screen | Q8BHY3 | HEK293 TMEM16A/YFP-H148Q/I152L, iodide quench fluorescence; hits give low values | B-score at 10 µM | 340,000 tested, 0.3% active | AID 623877;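 active means fluorescence-ratio B-score plate-corrected deviation score at least 3 library SD below zero, with starting fluorescence score within 5 deviations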;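 further: channel opened by trigger with iodide after compound preincubation; score built on the fluorescence ratio of max minus min over baseline; more negative score means more quench and so TMEM16A activation or potentiation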
TLR4 MyD88 comp = inhibitors of human TLR4-MyD88 binding. HeLa CL3-4 TLR4/MyD88 BLA complementation, FRET ratio. inhibition, % at 8.4 µM. 200,000 tested, 0.18% active. AID 861; in the data active means inhibition above about 25%
TLR9-MyD88 inh = TLR9-MyD88 interaction inhibition; CHO BLA complementation TLR9-MyD88, CCF4 FRET ratio; AID 504734; Q9NR96+Q99836; 340,000 tested, 0.21% active; inhibition, % at 4.98 µM;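 active means inhibition above the mean over all tested compounds plus 3 SD, cut at about 21% in these data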
NOD2 RIPK2 PPI = NOD2-RIPK2 protein interaction inhibition. CHO BLA complementation NOD2-RIPK2, CCF4 ratio. O43353. inhibition, % at 4.98 µM. AID 624267. 360,000 tested, 0.38% active; in the data active means inhibition above about 21%
Target sequence (O43353 whole entry, looked up): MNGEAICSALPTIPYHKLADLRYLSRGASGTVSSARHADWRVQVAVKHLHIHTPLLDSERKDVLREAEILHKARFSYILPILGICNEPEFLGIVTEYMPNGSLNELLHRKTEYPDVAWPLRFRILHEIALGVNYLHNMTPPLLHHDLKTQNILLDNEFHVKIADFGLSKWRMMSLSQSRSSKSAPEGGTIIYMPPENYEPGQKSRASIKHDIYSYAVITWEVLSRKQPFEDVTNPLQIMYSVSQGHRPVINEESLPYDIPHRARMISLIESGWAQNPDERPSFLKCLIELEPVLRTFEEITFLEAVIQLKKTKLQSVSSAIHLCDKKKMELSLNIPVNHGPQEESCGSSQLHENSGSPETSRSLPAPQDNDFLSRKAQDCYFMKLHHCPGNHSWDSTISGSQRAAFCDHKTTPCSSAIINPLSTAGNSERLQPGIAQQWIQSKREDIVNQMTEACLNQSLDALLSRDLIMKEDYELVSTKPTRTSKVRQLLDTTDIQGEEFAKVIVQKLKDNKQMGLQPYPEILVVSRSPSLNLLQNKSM
ANO1 block = mouse TMEM16A channel inhibition, primary screen; HEK293 TMEM16A/YFP iodide influx fluorescence, ionomycin; normalized B-score (activity score, 25-100; higher = stronger inhibition) at 10 µM; 310,000 tested, 1.2% active; AID 588511;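 active means ratio plate-corrected score three or more library SD toward inhibition, starting fluorescence score within five deviations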;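 further: score derived from kinetic fluorescence span divided by baseline fluorescence per well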
GRK2 aptamer HTS = blocks RNA aptamer binding to human GRK2. AID 488847. 330,000 tested, 0.59% active. inhibition of aptamer binding, % at 10 µM. bead flow cytometry, FAM-aptamer displacement from GRK2. P25098;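 active means inhibition of aptamer binding above 40%, roughly 3 SD of noise, on plates passing a quality check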;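 further: median bead fluorescence of bound FAM aptamer so fluorescent compounds give negative values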
Of the large screens only hits and unclear results are named; the others gave an inactive call. Hits are enriched below; roughly 2.2% of the tested compounds scored in any of these assays.

CCCc1nn2c(=O)cc(CSCC(=O)Nc3ccccc3OC)nc2s1	none (no result: TLR4 MyD88 comp)
NC1=NC(=Nc2cccc(S(=O)(=O)N3CCOCC3)c2)c2ccccc21	none (no result: TLR4 MyD88 comp)
CC(=O)c1cccc(NC(=O)C2(C)Cc3c(-c4cccc(C(F)(F)F)c4)ccnc3O2)c1 (stereo unspecified)	none (no result: ANO1 activ, TLR4 MyD88 comp, TLR9-MyD88 inh, ANO1 block, GRK2 aptamer HTS)
O=C(O)c1cccc(-n2cccc2/C=C2\SC(=O)N(Cc3ccccc3F)C2=O)c1	GRK2 aptamer HTS 45
O=C(O)CCCN1C(=O)/C(=C/C=C/c2ccco2)SC1=S	GRK2 aptamer HTS 100.0 (no result: TLR4 MyD88 comp)
CCOC(=O)C1=C(C)N=c2s/c(=C\c3ccc(O)c([N+](=O)[O-])c3)c(=O)n2C1c1ccccc1OC (stereo unspecified)	ANO1 block 100 (no result: TLR4 MyD88 comp)
Cc1ccc(NC(=S)NNc2ncc(C(F)(F)F)cc2Cl)c(C)c1	none
COc1ccc(S(=O)(=O)N2CCCCCC2)cc1C(=O)OCC(=O)NC(C)(C)C	ANO1 activ -4.65
O=C(CSc1nc2nc(-c3cccs3)cc(C(F)(F)F)c2c(=O)[nH]1)Nc1c(F)c(F)c(F)c(F)c1F	ANO1 block 100
COc1ccc(C(=O)NCC(=O)OCC(=O)NCc2ccc3c(c2)OCO3)cc1	none (no result: TLR4 MyD88 comp, ANO1 block)
N#Cc1c2ccc(OCC(=O)NCc3ccco3)cc2n2ccccc12	none (no result: TLR4 MyD88 comp)
Cc1cc(-c2ccc(N=Nc3c(S(=O)(=O)O)cc4cc(S(=O)(=O)O)cc(N)c4c3O)c(C)c2)ccc1N=Nc1c(S(=O)(=O)O)cc2cc(S(=O)(=O)O)cc(N)c2c1O	GRK2 aptamer HTS 98 (no result: ANO1 activ, TLR4 MyD88 comp, TLR9-MyD88 inh, NOD2 RIPK2 PPI)
O=C(COC(=O)c1ccccc1C(=O)c1ccccc1)Nc1ccc(SC(F)F)cc1	ANO1 block 100
O=C(CN1C(=O)c2ccccc2C1=O)C(O)CN1C(=O)c2ccccc2C1=O (stereo unspecified)	none (no result: ANO1 activ, TLR4 MyD88 comp, TLR9-MyD88 inh, ANO1 block, GRK2 aptamer HTS)
COc1cccc(OCCCCSc2ncccn2)c1	none
Cc1cccc(-c2nc(CS(=O)CC(=O)N3CCc4ccccc4C3)c(C)o2)c1 (stereo unspecified)	none
CCCNC(=O)C1(C)CCCN(Cc2ccccc2C#N)C1 (stereo unspecified)	none (no result: ANO1 activ, TLR4 MyD88 comp, TLR9-MyD88 inh, ANO1 block, GRK2 aptamer HTS)
C/C(=N\NC(=O)CCCOc1ccc(Cl)cc1C)c1ccc(C)o1	GRK2 aptamer HTS 90.0
O=C(CCS(=O)(=O)c1ccc2c(c1)NC(=O)CS2)NCCc1ccc(Cl)cc1	none (no result: TLR4 MyD88 comp)
O=C1NC[C@H](Cc2ccccc2)N(C[C@@H]2CCCN2C[C@H](Cc2ccc(O)cc2)N2C[C@H](Cc3ccccc3)N(CC3CCCCCC3)C(=O)C2=O)C1=O	none (no result: ANO1 activ, TLR4 MyD88 comp, TLR9-MyD88 inh, ANO1 block, GRK2 aptamer HTS)
Cc1ccc(/C=C/S(=O)(=O)NCCC(=O)NCc2ccccc2F)cc1	none (no result: TLR4 MyD88 comp, ANO1 block)
COc1ccc(C(=O)C[C@@H]2OC[C@H](Cc3ccccc3)N2S(=O)(=O)c2ccc(C)cc2)cc1OC	none (no result: ANO1 activ, TLR4 MyD88 comp, TLR9-MyD88 inh, ANO1 block, GRK2 aptamer HTS)
C#CCOCCOCCOCCNc1nc(N2CCN(C(=O)CCCCCCCCCCNC(=O)[C@H](CCCCN)n3cc(CCO)nn3)CC2)nc(N2CCN(C(=O)CCCCCCCCCCNC(=O)[C@H](CCCN=C(N)N)n3cc(C[C@@H](C)CC)nn3)CC2)n1	ANO1 activ -21.8, TLR9-MyD88 inh 21.5, ANO1 block 100 (no result: TLR4 MyD88 comp)
Cc1nn(-c2ccccc2)c(C)c1NC(=O)COc1ccccc1C#N	none (no result: ANO1 activ, TLR4 MyD88 comp, ANO1 block, GRK2 aptamer HTS)
COc1ccc(OC)c(NC(=O)COC(=O)CN(C)S(=O)(=O)c2ccc(C)cc2)c1	GRK2 aptamer HTS 100.0
CN(c1ccccc1)S(=O)(=O)c1cccc(C(=O)NNC(=O)c2ccccc2)c1	ANO1 block 25
CC(C)C[C@H](NC(=O)c1nc[nH]c1C(=O)NCC(=O)OCc1ccccc1)C(=O)OC(C)(C)C	ANO1 activ -14.8 (no result: TLR4 MyD88 comp)
Cc1ccc(/C=C/S(=O)(=O)NCCC(=O)NCc2ccc(F)cc2)cc1	ANO1 activ -41.8 (no result: TLR4 MyD88 comp, ANO1 block)
O=C(NC1CCCC1)C(C1CC1)n1c(-c2cc3ccccc3[nH]2)nc2ccccc21 (stereo unspecified)	none (no result: ANO1 activ, TLR4 MyD88 comp, TLR9-MyD88 inh, ANO1 block, GRK2 aptamer HTS)
Cc1ccccc1-n1c(-c2ccc(Cl)cc2)cnc1SCC(=O)NC1CCS(=O)(=O)C1 (stereo unspecified)	none
O=C(CCN1C(=O)/C(=C\C=C\c2ccccc2)SC1=S)Nc1ccccc1C(=O)O	ANO1 block 25 (no result: TLR4 MyD88 comp)
C[C@H](NC(=O)c1nc[nH]c1C(=O)N1CCN(C(=O)OC(C)(C)C)CC1)c1ccccc1	ANO1 activ -7.15 (no result: TLR4 MyD88 comp, ANO1 block)
O=C(Nc1ccc(S(=O)(=O)N2CCCCC2)cc1)c1ccc(CN2CCOCC2)cc1	ANO1 block 100
Cc1cccc(C(=O)NC(=S)NNC(=O)c2ccccc2Cl)c1	ANO1 block 100
Cn1cc(/C=N/NC(=O)c2cc3cc(Br)ccc3o2)c2ccccc21	none (no result: TLR4 MyD88 comp, TLR9-MyD88 inh)
COc1cc(C(=O)N[C@H](C(=O)NC(C)C23CC4CC(CC(C4)C2)C3)C(C)C)cc(OC)c1OC (stereo partly specified)	ANO1 block 100
O=C(COc1ccccc1C(=O)O)Nc1ccc(SC(F)F)cc1	TLR4 MyD88 comp 25.0
CN(C)S(=O)(=O)Oc1cccc(C(=O)Nc2ccc(Cl)cc2)c1	ANO1 block 100
CC(=O)NC(c1ccccc1)c1c(O)ccc2ccccc12 (stereo unspecified)	ANO1 activ -6.54
COC(=O)c1cccc(NC(=S)Nc2ccc(Cl)c(Cl)c2)c1	ANO1 block 100 (no result: TLR4 MyD88 comp)
O=c1cc(-c2cccs2)oc2ccc(Cl)cc12	none
CC[n+]1c(/C=C/C=C/N(C(C)=O)c2ccccc2)sc2cc(OC)ccc21	GRK2 aptamer HTS 80.0 (no result: ANO1 activ, TLR9-MyD88 inh, NOD2 RIPK2 PPI)
CN(c1cccc(NC(=O)c2ccc(N(C)S(=O)(=O)c3ccccc3)cc2)c1)S(C)(=O)=O	ANO1 block 100
Cc1cc(C(=O)N2CCC2(C)C(=O)NCCC#N)nn1C (stereo unspecified)	none (no result: ANO1 activ, TLR4 MyD88 comp, TLR9-MyD88 inh, ANO1 block, GRK2 aptamer HTS)
Cc1onc(-c2ccccc2)c1C(=O)NNC(=S)NC(=O)c1ccc(Br)cc1	ANO1 block 100
O=C(CNC(=O)c1cccc(F)c1)OCCOc1cccc(Cl)c1	none (no result: TLR4 MyD88 comp)
Cc1onc(-c2ccccc2Cl)c1C(=O)NC(=S)NCC(=O)c1ccccc1	ANO1 activ -9
Cc1nn(-c2ccccc2)c(C)c1NC(=O)COc1ccc2ccccc2c1	NOD2 RIPK2 PPI 49
C=C(C)C(=O)Nc1cccc(C2=NOC3(C2)C[C@@H](C(N)=O)N(C(=O)C2(C)CC2)C3)c1 (stereo partly specified)	GRK2 aptamer HTS 91 (no result: TLR4 MyD88 comp)
